These results are taken from PubChem BioAssay (Tox21).

Each structure is given as a SMILES string. Results filed as inconclusive are left out. Active and inactive are the calls of the source. Unless noted, calls follow the shape of the dose curve; as a rule, active = well fitted curve in the direction sought with a large enough effect in the repeat runs; inconclusive = weak or mixed curves; inactive = flat fitted curve, though single readings scatter.

Assay [1] is described as follows: qHTS assay to test for compound auto fluorescence at 535 nm (green) in HEK293 cells (AID 720680).
Assay [2] in a line: qHTS assay to test for compound auto fluorescence at 460 nm (blue) in HEK293 cell free culture (AID 720681). The method, boiled down:
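Blue fluorescence (Ex 405/Em 460 nm, triamterene-equivalent) was read immediately after pin transfer of compound or DMSO into medium (DMEM, 10% FBS) without cells.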
Background: qHTS replaces the single test concentration by a dilution series.

Assay [3] is described as follows: qHTS assay to test for compound auto fluorescence at 535 nm (green) in HEK293 cell free culture (AID 720682). The method, boiled down:
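No cells present: wells hold DMEM supplemented with 10% FBS, into which compound or vehicle is pinned. Green emission is then recorded (485 nm excitation, 535 nm emission) and scaled to fluorescein.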

A short description of assay [4]: qHTS assay to test for compound auto fluorescence at 590 nm (red) in HEK293 cell free culture (AID 720683). Put shortly:
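Red-channel autofluorescence of compounds in culture medium (DMEM, 10% FBS), no cells, measured at 540/590 nm. Rose Bengal sodium is the reference fluorophore for equivalence.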

Assay [5] is described as follows: qHTS assay to test for compound auto fluorescence at 590 nm (red) in HepG2 cell free culture (AID 720684). Put shortly:
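Steps: dispense MEM/10% FBS medium, no cells; pin compound or DMSO vehicle; read red channel, Ex/Em 540/590 nm. Output given as Rose Bengal sodium equivalents.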

Assay [6] can be described thus: qHTS assay to test for compound auto fluorescence at 460 nm (blue) in HepG2 cell free culture (AID 720685). Put shortly:
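Compound (23 nL) or DMSO pinned into cell-free MEM with 10% FBS; blue fluorescence read at 405/460 nm excitation/emission, expressed as auto-fluorescence equivalency to triamterene.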

Assay [7] is described as follows: qHTS assay to test for compound auto fluorescence at 535 nm (green) in HepG2 cell free culture (AID 720686).
The nature of assay [8]: qHTS assay to test for compound auto fluorescence at 460 nm (blue) in HepG2 cells (AID 720687). The method, boiled down:
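Blue-channel autofluorescence (Ex/Em 405/460 nm, triamterene-equivalent) was measured after 1 hr compound exposure at 37 C, 5% CO2. Cells were HepG2, plated overnight at 37 C in MEM plus 10% FBS.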

Assay [9] addresses Glucocorticoid receptor (Homo sapiens) (UniProt P04150). Kind of assay: qHTS assay to identify small molecule agonists of the glucocorticoid receptor (GR) signaling pathway (AID 720691; active = well fitted activation curve with a large enough effect in the signal ratio in the repeat runs, not every such curve was filed as active; the % refers to the signal ratio). To be noted: GR-bla HeLa, beta-lactamase reporter ratio, 18 h; activation: at 62.4 µM (top of the series). Put shortly: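 Agonist mode in a HeLa line carrying a GRE-controlled beta-lactamase reporter. Compounds act for 18 h at 37 C before a 2 h room-temperature FRET substrate step and fluorescence reading.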

The target is the same in assay [10]. Kind of assay: qHTS assay to identify small molecule antagonists of the glucocorticoid receptor (GR) signaling pathway (AID 720692; active = well fitted inhibition curve with a large enough effect in the signal ratio in the repeat runs, not every such curve was filed as active; the % refers to the signal ratio; also: potency is read from the fitted curve at half-maximal effect). Put shortly: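 Cells plated, rested 4 h at 37 C/5% CO2; compounds in DMSO pin-transferred; dexamethasone added to 5 nM final; 18 h at 37 C; B/G FRET substrate added, 2 h room temperature; fluorescence measured.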

Glucocorticoid receptor (Homo sapiens), sequence (P04150 whole entry, looked up): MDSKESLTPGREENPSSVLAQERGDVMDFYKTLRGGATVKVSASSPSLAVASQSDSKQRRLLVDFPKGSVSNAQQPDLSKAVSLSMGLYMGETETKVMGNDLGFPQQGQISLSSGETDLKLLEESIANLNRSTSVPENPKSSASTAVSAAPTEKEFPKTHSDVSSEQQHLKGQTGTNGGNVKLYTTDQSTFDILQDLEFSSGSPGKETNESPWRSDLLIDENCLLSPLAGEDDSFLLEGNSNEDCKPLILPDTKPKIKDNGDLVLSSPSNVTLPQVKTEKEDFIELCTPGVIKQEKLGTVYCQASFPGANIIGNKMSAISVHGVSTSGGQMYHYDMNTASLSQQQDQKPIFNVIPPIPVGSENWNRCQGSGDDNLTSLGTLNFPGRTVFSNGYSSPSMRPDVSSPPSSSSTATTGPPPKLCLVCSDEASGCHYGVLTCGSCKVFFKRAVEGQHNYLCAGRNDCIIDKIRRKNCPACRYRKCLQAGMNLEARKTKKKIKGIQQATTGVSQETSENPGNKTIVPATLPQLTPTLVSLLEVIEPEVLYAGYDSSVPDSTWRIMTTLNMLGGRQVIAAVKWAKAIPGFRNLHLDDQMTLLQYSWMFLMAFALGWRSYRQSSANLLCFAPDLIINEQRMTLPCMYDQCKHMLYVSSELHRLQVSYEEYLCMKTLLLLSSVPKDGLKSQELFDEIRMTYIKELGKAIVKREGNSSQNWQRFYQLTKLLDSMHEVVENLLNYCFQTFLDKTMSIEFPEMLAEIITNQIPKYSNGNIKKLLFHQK

In the case of `C[N+](C)(C)CCOP(=O)(O)OP(=O)([O-])OC[C@H]1O[C@@H](n2ccc(N)nc2=O)[C@H](O)[C@@H]1O`, the result in assay [1], in assay [3], in assay [4] and in assay [5] was inactive. The Potency result in [2], in assay [6], in assay [7], in assay [8], in assay [9] and in [10] was “inactive” in each case.

As to `CC(C)(Oc1ccc(C2CCCc3ccccc32)cc1)C(=O)O` (stereo not given), the compound was called inactive in [1], in assay [3], in assay [4] and in assay [5]. In addition, the Potency entry in assay [2], in assay [6], in assay [7], in assay [8], in assay [9] and in [10] was “inactive” each time.

Take `CO/N=C(\C(=O)N[C@@H]1C(=O)N2C(C(=O)O)=C(C[N+]3(C)CCCC3)CS[C@H]12)c1csc(N)n1`: the compound was called inactive in assay [1], in assay [3], in assay [4] and in assay [5]. The Potency result in assay [2], in assay [6], in assay [7], in assay [8], in [9] and in assay [10] was “inactive” throughout.

`CC1(C)CCC(NC(=O)[C@@H](N)CCC(=O)O)CC1`: the call in [1], in assay [3], in [4] and in assay [5] was inactive. The Potency entry in assay [2], in assay [6], in assay [7], in assay [8], in assay [9] and in assay [10] was “inactive” throughout.

For the compound `CC[C@H]1OC(=O)[C@H](C)C(=O)[C@H](C)[C@@H](O[C@@H]2O[C@H](C)C[C@H](N(C)C)[C@H]2O)[C@](C)(OC)C[C@@H](C)C(=O)[C@H](C)[C@H]2N(CCCCn3cnc(-c4cccnc4)c3)C(=O)O[C@]12C`, the compound was called inactive in [1], in assay [3], in assay [4] and in assay [5]. Also, the Potency entry in [2], in assay [6], in [7], in assay [8], in assay [9] and in [10] was “inactive” throughout.

For `CCCCC/C=C\C=C\C(=O)OCC`, the compound was called inactive in assay [1], in [3], in assay [4] and in [5]. Moreover, the Potency entry in assay [2], in [6], in assay [7], in assay [8] and in [9] was “inactive” in each case. Further, the Potency in assay [10] is 45.5 µM (active).

For the compound `O=C1CCCCCCCCCCCCCC1`, the call in [1], in [3], in assay [4] and in [5] was inactive. In addition, the Potency result in assay [2], in assay [6], in [7], in assay [8], in assay [9] and in assay [10] was “inactive” throughout.

On to `C/C(=C\C(=O)OCCCCCCCCC(=O)O)C[C@@H]1OC[C@H](C[C@@H]2O[C@H]2[C@@H](C)[C@H](C)O)[C@@H](O)[C@H]1O`, for which the compound was classed as inactive in assay [1], in [3], in assay [4] and in [5]. The Potency entry in assay [2], in assay [6], in assay [7], in assay [8], in [9] and in assay [10] was “inactive” in each case.

`CC(C)C[C@H](NC(=O)[C@@H](COC(C)(C)C)NC(=O)[C@H](Cc1ccc(O)cc1)NC(=O)[C@H](CO)NC(=O)[C@H](Cc1c[nH]c2ccccc12)NC(=O)[C@H](Cc1cnc[nH]1)NC(=O)[C@@H]1CCC(=O)N1)C(=O)N[C@@H](CCCN=C(N)N)C(=O)N1CCC[C@H]1C(=O)NNC(N)=O`: the result in assay [1], in [3], in assay [4] and in assay [5] was inactive. Also, the Potency entry in assay [2], in [6], in assay [7], in assay [8], in assay [9] and in assay [10] was “inactive” each time.

On to `CC(C)(C)c1ccc2c(S(=O)(=O)O)c(C(C)(C)C)ccc2c1`, for which the outcome in [1], in assay [3], in assay [4] and in assay [5] was inactive. The Potency result in [2], in [6], in assay [7], in [8], in assay [9] and in [10] was “inactive” each time.

Consider `Cc1cc(=O)c(C(=O)N[C@@H](C(=O)N[C@@H]2C(=O)N3C(C(=O)O)=C(CSc4nnnn4C)CS[C@H]23)c2ccc(O)cc2)c[nH]1`, for which the result in assay [1], in [3], in [4] and in assay [5] was inactive. Besides, the Potency entry in assay [2], in [6], in [7], in assay [8], in [9] and in assay [10] was “inactive” throughout.

Take `CC1CCCCN1CCCOC(=O)c1ccccc1` (stereo not given): the result in assay [1], in [3], in assay [4] and in assay [5] was inactive. In addition, the Potency entry in [2], in [6], in assay [7], in [8], in assay [9] and in assay [10] was “inactive” throughout.

Turning to `NCCCC(=O)O`, the compound was classed as inactive in assay [1], in assay [3], in assay [4] and in assay [5]. The Potency entry in [2], in assay [6], in [7], in assay [8], in assay [9] and in assay [10] was “inactive” in each case.

`C(=C\c1ccncc1)/c1ccccc1`: the call in assay [1], in assay [3], in assay [4] and in assay [5] was inactive. For the same compound, the Potency result in assay [2], in assay [6], in assay [7], in [8], in assay [9] and in assay [10] was “inactive” throughout.

As for `CC(C)COC(=O)OCN1C(=O)CN(CCN2CC(=O)N(COC(=O)OCC(C)C)C(=O)C2)CC1=O`, the compound was called inactive in assay [1], in assay [3], in assay [4] and in [5]. In addition, the Potency entry in assay [2], in assay [6], in [7], in assay [8], in assay [9] and in [10] was “inactive” throughout.

For `CCN1CCCC1CNC(=O)c1cc(S(=O)(=O)CC)ccc1OC` (stereo not given), the outcome in assay [1], in [3], in assay [4] and in assay [5] was inactive. In addition, the Potency result in assay [2], in [6], in assay [7], in [8], in [9] and in assay [10] was “inactive” in each case.

On to `O=C(CCCN1CCN2CCCC2C1)c1ccc(F)cc1` (stereo not given), for which the call in assay [1], in [3], in [4] and in [5] was inactive. Further, the Potency entry in [2], in [6], in assay [7], in [8], in assay [9] and in assay [10] was “inactive” in each case.

In the case of `CC(=O)Oc1cc(C(F)(F)F)ccc1C(=O)O`, the compound was classed as inactive in assay [1], in assay [3], in [4] and in assay [5]. In addition, the Potency result in assay [2], in assay [6], in [7], in assay [8], in assay [9] and in [10] was “inactive” in each case.

For `CC[C@@H](C)[C@H](N)C(=O)O`, the result in [1], in [3], in assay [4] and in assay [5] was inactive. The Potency entry in assay [2], in assay [6], in assay [7], in assay [8], in assay [9] and in assay [10] was “inactive” throughout.
